Anthrax LF inh2: Bacillus anthracis LF protease inhibitors, primary screen, biochemical, multiplex microsphere, MLPCN library; Lethal factor (Bacillus anthracis), P15917; multiplex microsphere protease cleavage assay; inhibition, % at 10 µM; actives 0.12% (n = 360,000); AID 588501, 2011; note: plate controls were buffer without enzyme for full effect and enzyme alone for no effect
BoNT A protease: BoNT/A light chain protease inhibitors, primary screen, biochemical, flow cytometry, MLPCN library; actives 0.17% (n = 360,000); multiplex microsphere protease substrate cleavage; inhibition, % at 10 µM; Botulinum neurotoxin type A light chain protease (Clostridium botulinum A str. ATCC 3502); note: plate controls were buffer without enzyme for full effect and enzyme alone for no effect
Autofluor counter: counter-screen for toxin protease inhibitors: compound fluorescence; compound autofluorescence counterscreen, microsphere flow cytometry; active compounds read high; fluorescence intensity (test concentration not listed); actives 3.1% (n = 360,000); in the data active = fluorescence intensity above about 16000; inconclusive = no clear call, values can overlap the other calls
TcdB GH inh: TcdB glycohydrolase inhibitors, primary screen, biochemical, single point, plate reader. Toxin B (Clostridioides difficile), P18177. TcdB glycohydrolase enzymatic assay. inhibition, % at 9.99 µM. actives 0.24% (n = 350,000). AID 652162, 2013; in the data active = inhibition above about 10%
BoNT F protease: BoNT/F light chain protease inhibitors, primary screen, biochemical, flow cytometry, MLPCN library | Botulinum neurotoxin type F light chain protease (Clostridium botulinum) | Multiplex microsphere protease cleavage assay | inhibition, % at 10 µM | actives 0.22% (n = 360,000); in the data active = inhibition above about 35%, passing the limit was not always enough; inconclusive = no clear call, values can overlap the other calls; note: plate controls were buffer without enzyme for full effect and enzyme alone for no effect
Numbers without * were called inactive; ? = inconclusive; / = no result shown. Only a selection was taken, and hits are over-represented in it overall. Cut-off read from the data, not from the text of the source, unless noted: active = inhibition above about 30%; inconclusive = no clear call, values can overlap the other calls; inactive = below that.

SMILES | Anthrax LF inh2 | BoNT A protease | Autofluor counter | TcdB GH inh | BoNT F protease
[N-]=[N+]=NCc1ccccc1C[C@]1(C(=O)N2CCOCC2)COC(c2ccc(OCCCO)cc2)=N1 | / | / | / | 1 | /
Cc1sc2nc(C3CC3)nc(SCC(=O)N3CCc4ccccc4C3)c2c1C | 1 | ? | 23515* | / | -2
CC[C@@H](C)[C@H](NC(=O)Cc1c(C)c2c(cc(C)c3c(C)c(C)oc32)oc1=O)C(=O)O | -11 | 2 | 3639 | 1 | 38*
Cc1cccc2nc3c(nc12)-c1ccccc1C3=O | -3 | ? | 3347 | 1 | ?
Cc1ccc(-c2nnn(CC(=O)N(CC(=O)NCC3CCCO3)c3ccc(F)c(Cl)c3)n2)o1 (stereo unspecified) | -5 | -7 | 25388* | / | -11
O=C1c2cccnc2C(=O)N1Cc1ccc(Cl)cc1 | 7 | 0 | 4249 | / | 17
Cc1noc(C)c1S(=O)(=O)Nc1ccc2c(c1)C(=O)N([C@@H](C)CO)C[C@H](C)[C@H](CN(C)S(C)(=O)=O)OCCCC[C@@H](C)O2 | / | / | / | 0 | /
CN(C)S(=O)(=O)c1ccc(C(=O)Nc2ccccc2F)cc1 | -2 | -1 | 16551* | 2 | 1
O=c1cc(O)c2c(=O)n(Cc3ccccc3)c3ccccc3c2o1 | 0 | 4 | 3241 | 1 | 1
CCOc1ccccc1C(=O)NC1CCN(Cc2nnnn2C2CCCC2)CC1 | -2 | ? | 22337* | / | 0
Cc1ccc(NC(=S)NC2CCN(Cc3ccccc3)CC2)cc1C | -4 | 0 | 4402 | 1 | -2
O=C(Nc1ccon1)c1ccccc1F | 3 | 1 | 23297* | / | -1
CCOC(=O)c1ccc(NC(=O)N2CCCCC2)cc1 | 0 | 0 | 3015 | / | -6
COC(=O)C1CSc2[nH]c(=O)sc2C1c1ccccc1 (stereo unspecified) | -1 | 0 | 23079* | 0 | 0
COCC(=O)Nc1ccc2c(c1)C(=O)N(C)C[C@H](OC)[C@H](C)CN(C(=O)NC(C)C)[C@@H](C)CO2 | / | / | / | -1 | /
CO[C@@H]1CN(C)C(=O)c2ccc(NC(=O)Nc3ccccc3F)cc2OC[C@H](C)N(C(C)=O)C[C@H]1C | / | / | / | -1 | /
C[C@@H]1CCCCO[C@@H](CN(C)S(=O)(=O)c2ccc(F)cc2)[C@@H](C)CN([C@H](C)CO)C(=O)c2cc(NC(=O)CCCN(C)C)ccc2O1 | / | / | / | 1 | /
O=C(Nc1cccc(-c2nc3ncccc3o2)c1)c1sc2ccccc2c1Cl | 0 | 8 | 18637* | / | 8
Cc1ccc2nc(N3CCN(S(=O)(=O)c4ccc5c(c4)OCCO5)CC3)c(C#N)cc2c1 | 8 | 14 | 10472 | / | 10
O=C(Nc1ccccc1F)N[C@@H]1CC[C@@H](CCNC(=O)C2CC2)O[C@@H]1CO | / | / | / | -1 | /
CCC(C)(C)n1nnnc1CN1CCC(NC(=O)c2ccccc2C)CC1 | -10 | 0 | 8605 | / | -7
O=C(CSc1nc2ccccc2c(=O)n1Cc1ccc(C(=O)NC2CC2)cc1)NCc1ccco1 | 1 | 3 | 19257* | / | 3
Cc1cc(N/N=C/c2ccc(O)cc2O)nc(N2CCOCC2)n1 | -2 | -1 | 4947 | 15* | -6
O=C(NNC(=S)Nc1ccccc1)C1CC1 | -2 | 0 | 5187 | / | -4
C[C@H](CO)N1C[C@H](C)[C@@H](CN(C)S(=O)(=O)c2ccc(Cl)cc2)OCCCC[C@H](C)Oc2ccc(NC(=O)C3CCCCC3)cc2C1=O | / | / | / | -1 | /
SMILES | Anthrax LF inh2 | BoNT A protease | Autofluor counter | TcdB GH inh | BoNT F protease
Fc1ccccc1COc1cccc(/C=N/n2cnnc2)c1 | 0 | -2 | 24150* | / | -7
O=c1c2cnn(-c3ccccc3)c2nc(-c2ccco2)n1-c1ccccc1 | 0 | -1 | 22323* | / | -1
COc1ccc(CN2CCN(CC(=O)Nc3ccccc3C(=O)NC3CC3)CC2)cc1F | -16 | -68 | 19106* | -2 | ?
CC(C)Cc1nc2oc3c(N4CCN(CCO)CC4)ncnc3c2c2c1CCCC2 | -2 | 0 | 10925 | / | -5
C#Cc1ccc([C@H]2C=C(C(=O)NCc3nc4ccccc4[nH]3)O[C@@H](OCCCCO)C2)cc1 | / | / | / | 0 | /
O=[N+]([O-])c1ccc(N2CCN(c3ccc(Cl)nn3)CC2)c(Cl)c1 | 0 | -2 | 20451* | / | -4
COc1ccc2[nH]c3c(=O)n(CCCCC(=O)NCCN4CCCC4)c(=S)[nH]c3c2c1 | 0 | -2 | 17189* | 11* | -7
Cc1ccc(N2CC(C(=O)Nc3cccnc3)CC2=O)cc1 (stereo unspecified) | 1 | 0 | 23113* | / | 2
CCS(CC)=NS(=O)(=O)c1ccc(NC(C)=O)cc1 | 1 | 2 | 4549 | / | 37*
CCCNC(=O)COC(=O)c1cccnc1Nc1ccccc1F | 1 | 0 | 1973 | / | -8
CC1CCN(S(=O)(=O)c2cccc(C(=O)NCc3ccco3)c2)CC1 | -3 | -1 | 23763* | / | -3
Cc1nn(-c2ccccc2)c(OC(=O)c2cccs2)c1S(=O)(=O)c1ccc([N+](=O)[O-])cc1 | -3 | 0 | 16331* | / | 0
CC1Cc2ccccc2N1C(=O)CCS(=O)(=O)c1cccs1 (stereo unspecified) | 13 | -1 | 6867 | / | 4
CC(NC(=O)Cc1cccs1)c1ccncc1 (stereo unspecified) | -9 | -4 | 24187* | / | -8
C[C@@H]1CN([C@@H](C)CO)C(=O)Cc2cc(NC(=O)NC3CCCCC3)ccc2O[C@H]1CN(C)Cc1ccc(Oc2ccccc2)cc1 | / | / | / | -1 | /
C[C@H]1CN([C@@H](C)CO)C(=O)Cc2cc(N(C)C)ccc2O[C@@H]1CN(C)Cc1ccc(Oc2ccccc2)cc1 | / | / | / | -6 | /
C[C@@H]1CN([C@@H](C)CO)C(=O)Cc2cc(NS(=O)(=O)c3ccc(Cl)cc3)ccc2O[C@H]1CN(C)Cc1ccc(C(=O)O)cc1 | / | / | / | -1 | /
COc1cc(C)c(S(=O)(=O)Nc2ccc(CC(=O)O)cc2)cc1C | -3 | -6 | 25248* | / | -8
CCOc1ccccc1-n1c(SCC(N)=O)nnc1-c1ccc(O)cc1 | -1 | 2 | 19710* | / | 4
CCCCc1nnc(NC(=O)CSc2nc(=O)cc(N)n2-c2cccc(C)c2)s1 | -1 | 0 | 16503* | / | 0
COC(=O)C[C@H]1CC[C@@H]2[C@H](COc3ccc(NC(=O)c4ccc(F)cc4)cc3C(=O)N2C)O1 | / | / | / | 3 | /
COc1ccc(C(O)(C(C)C)C(CN2CCOCC2)c2ccccc2)cc1 (stereo unspecified) | -7 | -2 | 3918 | 21* | -1
Cc1ccc(S(=O)(=O)N(CC(=O)N2CCCCCC2)c2ccccc2)cc1 | 2 | 0 | 8055 | / | 2
